Results published in paper PMC5540273 (PLoS ONE, 2017).

Tests used:
Conditions in all cases: concentration: 1 μM, replicates: in singlicate; n = 1
[1] = test system: EPHB4
[2] = test system: EPHB6
[3] = test system: ERBB2
[4] = test system: ERBB3
[5] = test system: ERBB4
[6] = test system: T1, ERK1
T1 construct: gene MAPK3

[7] = test system: T2, ERK2
T2 construct: gene MAPK1

[8] = test system: T3, ERK3
T3 construct: gene MAPK6

[9] = test system: T4, ERK4
T4 construct: gene MAPK4

[10] = test system: T5, ERK5
T5 construct: gene MAPK7

[11] = test system: T6, ERK8
T6 construct: gene MAPK15

[12] = test system: ERN1
[13] = test system: T7, FAK
T7 construct: gene PTK2

[14] = test system: FER
[15] = test system: FES
[16] = test system: FGFR1
[17] = test system: FGFR2
[18] = test system: FGFR3
[19] = test system: FGFR4
[20] = test system: FGR
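Note: KINOMEscan kinase panel screen.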

SMILES	%Inh [1] [%]	%Inh [2] [%]	%Inh [3] [%]	%Inh [4] [%]	%Inh [5] [%]	%Inh [6] [%]	%Inh [7] [%]	%Inh [8] [%]	%Inh [9] [%]	%Inh [10] [%]	%Inh [11] [%]	%Inh [12] [%]	%Inh [13] [%]	%Inh [14] [%]	%Inh [15] [%]	%Inh [16] [%]	%Inh [17] [%]	%Inh [18] [%]	%Inh [19] [%]	%Inh [20] [%]
COc1ccc2cc(-c3nc(-c4ccccc4C(C)C)[nH]c3-c3ccncc3)ccc2c1 [SB-660566]	6	0	5	0	52	0	0	0	15	0	0	14	0	0	0	0	12	13	20	21
Cc1c(Cn2c(C)c(C)n3c(=O)cc(N4CCOCC4)nc23)cccc1C(F)(F)F [GSK2328680]	14	0	0	16	4	0	0	8	0	0	8	9	0	15	0	0	41	6	0	20
O=c1cc(N2CCOCC2)nc2n(Cc3ccccc3F)ccn12 [GSK2297428]	3	11	0	0	0	0	0	0	19	0	0	7	0	36	0	0	12	10	0	4
O=C(Nc1n[nH]c2nc(-c3cccs3)c(Br)cc12)C1CC1 [SB-735297]	0	39	0	0	0	0	0	0	0	0	87	0	0	0	10	0	0	0	0	13
O=C(Nc1n[nH]c2nc(-c3ccco3)c(Br)cc12)C1CCN(Cc2ccccc2)C1.O=C(O)[C@H](O)[C@@H](O)C(=O)O (centres unmarked) [SB-742034]	0	34	0	0	13	8	1	0	0	0	2	19	4	0	0	23	0	0	10	6
COc1ccc(Nc2nccc(NCCNC(=O)Nc3cc(C)ccc3C)n2)cc1 [GSK1379899]	8	0	1	0	0	1	0	0	0	0	43	0	0	17	4	11	15	0	0	14
Cc1cccc2c(-c3ccncn3)c(-c3ccc(F)cc3)nn12 [GW515532]	2	21	0	0	0	0	0	0	1	0	100	1	0	8	0	15	0	0	0	1
CNCc1ccc2nc(NC(=O)c3ccc(C(C)(C)C)cc3)cn2c1	1	6	17	31	9	1	0	0	0	6	2	9	3	1	1	0	0	6	0	0
Cc1ccccc1Cn1ccn2c(=O)cc(N3CCOCC3)nc12 [GSK2269905]	19	0	23	0	20	4	0	15	14	0	0	0	0	18	9	0	2	0	19	31
Cn1cnc2c(N)ncnc21 [SKF-97623]	52	0	35	0	39	77	0	0	0	0	12	0	0	0	0	0	0	0	0	51
c1ccc(-c2ccnc3[nH]ccc23)cc1 [SB-693578]	1	29	33	14	0	0	3	0	1	0	0	11	0	0	0	0	0	7	13	2
Nc1cccc(-c2ccc3c(N)n[nH]c3c2)n1 [GSK2192730]	5	0	0	0	0	0	0	0	35	8	0	24	0	0	0	0	0	0	0	10
CS(=O)(=O)CCNCc1nc(-c2ccc3ncnc(Nc4ccc5c(cnn5Cc5ccccc5)c4)c3c2)cs1.Cl.Cl [GW569716]	8	21	100	98	92.4	4	10	0	0	0	0	0	0	0	0	0	0	0	8	24
Cc1ccc(-c2nc(Nc3ccncc3)c3ccccc3n2)s1 [GSK189015]	22	2	0	0	31	17	100	0	0	0	52	22	27	6	19	15	30	28	5	22
Nc1ncnc2occ(-c3ccc4c(c3)CCN4C(=O)Cc3cc(F)ccc3F)c12 [GSK2645446]	6	87	30	11	0	0	0	21	0	0	0	0	0	8	0	0	0	17	1	16
COc1ccc(CSc2nnc(-c3ccc4nccn4c3)o2)cc1C(F)(F)F	16	0	0	9	0	0	0	18	0	1	39	0	0	4	14	4	4	0	0	19
FC(F)(F)c1ccccc1-c1cc(-c2c[nH]nc2-c2ccccn2)ccn1 [GW679396]	0	100	8	0	0	0	0	11	21	0	0	10	0	15	0	4	0	0	0	12
Cc1cnc(N)c(/C=C/c2cncc(C(=O)NCCc3ccc(Cl)cc3Cl)c2)c1.Cl [GSK190937]	9	0	7	0	0	7	0	0	6	0	0	0	0	4	0	0	9	13	6	17
CN1c2ccc(-c3ccc(C(N)=O)cc3)cc2-c2[nH]ncc2S1(=O)=O	18	23	12	14	14	0	4	0	0	0	17	0	–	8	11	5	0	0	0	20
CC(C)c1ccc(O)cc1Nc1ccnc2ccc(C(F)(F)F)cc12 [GW482059]	0	0	10	0	0	0	0	0	0	0	17	8	0	14	0	10	2	5	57	9
COC(=O)C(Cc1ccccc1)NC(=O)NC1CCN(c2ccnc(Nc3ccc(F)cc3)n2)C1 (centres unmarked) [GSK1379714]	0	72	51	28	42	14	0	0	12	0	0	0	0	30	0	0	51	26	0	0
